A short description of assay [1]: ATG_M_61_CIS: Attagene CIS-FACTORIAL HepG2 Assay for M61 Transcription Factor (Internal Marker) (AID 2282937). The note with it: HepG2 Attagene CIS-FACTORIAL M61 internal marker reporter; actives raise or lower the signal. An outline of the steps: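 Readout is reporter mRNA by RT-PCR, fluorescent primer extension and capillary electrophoresis, with gain or loss fitted relative to DMSO. Transfected HepG2 cells carrying endogenous-TF-driven cis reporters were exposed to chemicals for 24 hours.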

Assay [2] in a line: ATG_EGR_CIS: Attagene CIS-FACTORIAL HepG2 Assay for human Early Growth Response 1 (EGR1) (AID 2282938). The note with it: HepG2 Attagene CIS-FACTORIAL EGR reporter mRNA; actives raise or lower the signal. In outline: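 After 24 h compound exposure, RNA from reporter-transfected HepG2 cells was reverse-transcribed, PCR-amplified, fluorescently labelled and resolved by capillary electrophoresis. EGR1 reporter transcript changes, up or down, were fitted against DMSO, reflecting endogenous transcription-factor activity.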

Assay [3] in a line: ATG_M_19_CIS: Attagene CIS-FACTORIAL HepG2 Assay for M19 Transcription Factor (Internal Marker) (AID 2282939). The note with it: HepG2 Attagene CIS-FACTORIAL M19 internal marker reporter; actives raise or lower the signal. An outline of the steps: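 HepG2 cells transiently transfected with cis-regulated multiple reporter transcription units were dosed for 24 h; reporter mRNA was quantified by RT-PCR, 6-FAM primer-extension labelling, HpaI digestion and capillary electrophoresis, with bidirectional fitting against DMSO baseline.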

Assay [4] can be described thus: ATG_ERE_CIS: Attagene CIS-FACTORIAL HepG2 Assay for Estrogen Response Element (ERE) (AID 2282940). The note with it: HepG2 ERE cis-reporter, Attagene RNA transcript; actives raise or lower the signal. An outline of the steps:
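HepG2 cells transiently transfected with cis-promoter-driven multiplexed reporter transcription units report endogenous TF activity. After 24 h compound exposure, reporter mRNA is quantified by RT-PCR with capillary electrophoresis fluorescence; bidirectional fitting versus DMSO baseline.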

Assay [5] in a line: ATG_Ets_CIS: Attagene CIS-FACTORIAL HepG2 Assay for human Erythroblast Transformation Specific (ETS) (AID 2282941). Particulars: HepG2 ETS cis-reporter transcription; AC50: actives raise or lower the signal unless noted; outcome: actives raise or lower the signal unless noted. An outline of the steps:
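After transient cis-reporter transfection, HepG2 cells receive test chemical for 24 h. Reporter mRNA levels, measured by RT-PCR and capillary electrophoresis fluorescence, are analysed bidirectionally relative to the DMSO baseline.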

In assay [6] the target is Hepatocyte nuclear factor 3-beta (Homo sapiens) (UniProt Q9Y261). Kind of assay: ATG_FoxA2_CIS: Attagene CIS-FACTORIAL HepG2 Assay for human Forkhead box A2 (FOXA2) (AID 2282942). Particulars: HepG2 cis-reporter transcription factor activity, 24 h; actives raise or lower the signal. In outline: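 Endogenous transcription factor activity is captured via cis-element-driven reporter transcripts in transfected HepG2. Total RNA taken at 24 h post-dosing; labelled RT-PCR products resolved by capillary electrophoresis. Gain or loss fitted versus DMSO.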

The nature of assay [7]: ATG_FoxO_CIS: Attagene CIS-FACTORIAL HepG2 Assay for human Forkhead box O (FoxO) (AID 2282943). The note with it: HepG2 Attagene cis-reporter, FoxO element, mRNA; actives raise or lower the signal. In outline:
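HepG2 cells transiently transfected with cis-element-driven reporter units report endogenous FoxO activity. After 24 h chemical exposure, reporter mRNA quantified by RT-PCR, fluorescent labeling, HpaI digestion and capillary electrophoresis; bidirectional fit versus DMSO.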

A short description of assay [8]: ATG_GATA_CIS: Attagene CIS-FACTORIAL HepG2 Assay for human GATA Binding Protein (AID 2282944). The note with it: HepG2 GATA cis-element reporter, Attagene multiplex mRNA; actives raise or lower the signal. An outline of the steps:
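HepG2 cells transiently transfected with multiplexed cis-element reporter units reflecting endogenous transcription factor activity; reporter mRNA measured after 24 h dosing by RT-PCR, 6-FAM labeling, HpaI digestion and capillary electrophoresis. Bidirectional fitting versus DMSO baseline.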

Assay [9] can be described thus: ATG_GLI_CIS: Attagene CIS-FACTORIAL HepG2 Assay for human Zinc Finger Protein GLI1 (AID 2282945). Particulars: HepG2, Attagene cis-factorial reporter mRNA, GLI element; actives raise or lower the signal. In outline:
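Transiently transfected HepG2 cells report endogenous transcription factor activity via cis-element-driven reporter units. After 24 h compound exposure, reporter mRNA was measured by RT-PCR with capillary electrophoresis; bidirectional fitting against DMSO baseline.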

Assay [10] addresses Bile acid receptor (Homo sapiens) (UniProt Q96RI1). Kind of assay: ATG_IR1_CIS: Attagene CIS-FACTORIAL HepG2 Assay for human Nuclear Receptor Subfamily 1 Group H Member 4 (NR1H4), IR1 submotif (AID 2282946). Particulars: IR1 reporter transcription, actives raise or lower the signal. In outline: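 HepG2 cells transiently transfected with multiple cis-promoter-driven reporter units to measure endogenous transcription factor activity; 24 h exposure. Reporter mRNA read by RT-PCR, FAM labelling, HpaI digestion and capillary electrophoresis. Bidirectional fit versus DMSO.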

This note sets out measurements from PubChem BioAssay (EPA / NIEHS).

Where “and” joins values, the source holds several entries; their conditions need not be identical. Equal entries are not always repeated. More than one record can exist for a structure, and the calls need not agree. Calls of active or inactive are those of the source. How the source made its calls: active means hit-call score of the fitted dose curve at least 0.9, where 1 is the maximum; inactive means score below 0.9.

Chain of Hepatocyte nuclear factor 3-beta (Homo sapiens) (Q9Y261 whole entry, looked up): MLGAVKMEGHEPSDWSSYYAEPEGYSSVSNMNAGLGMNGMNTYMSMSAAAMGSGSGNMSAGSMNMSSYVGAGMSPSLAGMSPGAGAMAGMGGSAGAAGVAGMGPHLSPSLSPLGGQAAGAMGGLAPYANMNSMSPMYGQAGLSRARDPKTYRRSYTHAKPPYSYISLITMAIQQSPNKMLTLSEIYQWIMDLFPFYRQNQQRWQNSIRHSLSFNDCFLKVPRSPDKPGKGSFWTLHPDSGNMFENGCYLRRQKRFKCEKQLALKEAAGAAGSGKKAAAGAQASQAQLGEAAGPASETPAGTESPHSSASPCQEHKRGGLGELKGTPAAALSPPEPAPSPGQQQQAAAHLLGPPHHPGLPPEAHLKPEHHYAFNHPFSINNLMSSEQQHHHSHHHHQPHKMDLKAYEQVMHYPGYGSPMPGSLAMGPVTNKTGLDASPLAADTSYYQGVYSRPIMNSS
Chain of Bile acid receptor (Homo sapiens) (Q96RI1 whole entry, looked up): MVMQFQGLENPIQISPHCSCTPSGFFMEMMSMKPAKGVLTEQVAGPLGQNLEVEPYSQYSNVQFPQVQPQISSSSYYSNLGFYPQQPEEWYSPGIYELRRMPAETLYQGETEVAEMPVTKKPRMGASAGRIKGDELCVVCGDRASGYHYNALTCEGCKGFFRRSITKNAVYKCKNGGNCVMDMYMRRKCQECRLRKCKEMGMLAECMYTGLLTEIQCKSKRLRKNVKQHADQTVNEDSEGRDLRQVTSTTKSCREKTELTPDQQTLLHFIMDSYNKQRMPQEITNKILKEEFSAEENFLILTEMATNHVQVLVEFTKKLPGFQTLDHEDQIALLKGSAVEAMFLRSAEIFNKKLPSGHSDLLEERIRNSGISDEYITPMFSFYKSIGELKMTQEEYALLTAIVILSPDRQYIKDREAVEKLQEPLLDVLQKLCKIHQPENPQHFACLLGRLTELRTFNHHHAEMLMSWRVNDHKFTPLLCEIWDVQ

On to `Cc1ccc2ccc3ccc(C)cc3c2c1`, for which the outcome in assay [1], in [2], in [3], in assay [4], in [5] and in assay [6] was inactive. For the same compound, the result in assay [7], in assay [8], in assay [9] and in [10] was inactive.
Turning to `CCc1cccc(CC)c1N(COC)C(=O)CS(=O)(=O)O`, the outcome in assay [1], in [2], in assay [3], in assay [4], in assay [5] and in assay [6] was inactive. The result in assay [7], in [8], in assay [9] and in assay [10] was inactive.
A word on the AC50: it is the concentration giving half of the maximal activity seen. Consider `CCCCCCC(C)(C)C(=O)O`, for which the compound was called inactive in assay [1], in assay [3], in [5], in assay [6], in assay [7] and in assay [8]. The compound was classed as inactive in assay [9] and in assay [10]. In addition, the concentration at half-maximal activity (AC50) in assay [2] is 130 µM (active); in assay [4], 27.6 µM (active).
For `CC(C)(C)c1ccc(O)c(O)c1`, the result in assay [1], in [2], in assay [3], in assay [7], in assay [8] and in [9] was inactive. Also, in assay [10], the outcome was inactive. The AC50 was 48.7 µM (active) [middle of 4 runs] in assay [2]; 45 µM (active) and 59 µM (active) and 37.3 µM (active) in assay [10].
For `COCC1CCC(CO)CC1` (stereo unspecified), the compound was called inactive in assay [1], in assay [2], in assay [3], in assay [5], in assay [6] and in assay [7]. Further, the compound was called inactive in assay [8], in assay [9] and in [10]. For the same compound, in [4], the half-maximal activity concentration (AC50) is 24.4 µM (active).
For `NCc1cccc(CN)c1`, the compound was called inactive in assay [1], in [2], in [3], in [4], in assay [5] and in [6]. The compound was called inactive in assay [7], in assay [8], in assay [9] and in assay [10].
For the compound `CC(C)CCOCCC(C)C`, the call in assay [1], in assay [2], in [3], in [5], in assay [6] and in assay [7] was inactive. Besides, the call in assay [8], in assay [9] and in assay [10] was inactive. In assay [4], the concentration at half-maximal activity (AC50) is 26.8 µM (active).
In the case of `CCOC(C)=O`, the compound was called inactive in [1], in assay [2], in assay [3], in [4], in assay [5] and in [6]. For the same compound, the outcome in [7], in assay [8] and in [9] was inactive. Also, in [8], the AC50 was 100 µM (active).
As to `CCc1cccc(CC)c1NC(=O)C(=O)O`, the compound was called inactive in assay [1], in assay [2], in assay [3], in [4], in [5] and in assay [6]. In addition, the compound was called inactive in [7], in assay [8], in assay [9] and in [10].
With `O=C1OC2(c3ccccc31)c1cc(I)c(O)c(I)c1Oc1c2cc(I)c(O)c1I`, the result in assay [1], in assay [2], in assay [3], in [5], in [6] and in [7] was inactive. Also, the outcome in assay [8] and in assay [9] was inactive. For the same compound, the AC50 is 36.1 µM (active) and 29.8 µM (active) in assay [2]; 29.9 µM (active) in assay [6].
For `CCC(C)c1nccnc1OC` (stereo unspecified), the result in assay [1], in assay [2], in assay [3], in assay [4], in [5] and in [6] was inactive. The compound was classed as inactive in assay [7], in assay [8], in assay [9] and in assay [10].
As to `OCC(F)(F)C(F)(F)C(F)(F)C(F)(F)C(F)(F)C(F)(F)C(F)(F)C(F)(F)C(F)(F)C(F)(F)C(F)(F)F`, the result in [1], in [2], in assay [3], in [5], in assay [6] and in assay [7] was inactive. The call in assay [8], in [9] and in [10] was inactive. For the same compound, the half-maximal activity concentration (AC50) in [4] was 72.3 µM (active).
For `COC1=CC(=O)C[C@@H](C)[C@]12Oc1c(Cl)c(OC)cc(OC)c1C2=O`, the compound was called inactive in assay [1], in assay [2], in [3], in assay [4], in assay [5] and in assay [6]. Further, the compound was called inactive in assay [7], in assay [8], in assay [9] and in [10].
For `C/C=C/C(=O)C1=C(C)CCCC1(C)C`, the result in assay [1], in [3], in [4], in [5], in [6] and in [8] was inactive. For the same compound, the concentration at half-maximal activity (AC50) was 55.4 µM (active) in [2], 138 µM (active) in assay [7], 69.7 µM (active) in [9] and 43.9 µM (active) in assay [10].
As for `O=C1Cc2ccccc2N1c1c(Cl)cccc1Cl`, the outcome in assay [1], in assay [2], in assay [3], in assay [5], in assay [6] and in assay [7] was inactive. For the same compound, the outcome in [8] and in assay [9] was inactive. In addition, the half-maximal activity concentration (AC50) is 6.29 µM (active) in assay [4] and 100 µM (active) in assay [10].
With `O=C1C=CC(=O)N1c1cccc(N2C(=O)C=CC2=O)c1`, the call in assay [1], in assay [2], in assay [3], in assay [4], in assay [5] and in assay [6] was inactive. For the same compound, the compound was called inactive in assay [7], in assay [8], in assay [9] and in assay [10].
Regarding `COc1cc([N+](=O)[O-])ccc1N`, the result in [1], in assay [2], in assay [4], in assay [5], in assay [6] and in assay [7] was inactive. The compound was classed as inactive in assay [8], in [9] and in assay [10].
For `C[C@]12CC[C@@H]3c4ccc(O)cc4CC[C@H]3[C@@H]1CC[C@@H]2OC(=O)CCC1CCCC1`, the call in assay [1], in [2], in assay [6], in assay [8] and in assay [10] was inactive. The AC50 was 0.0823 µM (active) in assay [4], 177 µM (active) in assay [7] and 100 µM (active) in assay [9].
Regarding `O=C(CCCN1CCC(O)(c2ccc(Cl)cc2)CC1)c1ccc(F)cc1`, the compound was classed as inactive in assay [1], in assay [3], in assay [5] and in assay [9]. Further, the AC50 in assay [2] was 33.4 µM (active); in assay [7], 52.7 µM (active); in assay [8], 52.8 µM (active).
In the case of `Oc1ccc(Cc2ccccc2O)cc1`, the compound was called inactive in assay [1], in [2], in assay [5], in assay [6], in assay [8] and in [9]. Also, the compound was classed as inactive in [10]. The AC50 in assay [4] was 7.8 µM (active).
For `O=C(O)C(F)(F)OC(F)(F)C(F)(F)OC(F)(F)C(F)(F)OC(F)(F)C(F)(F)C(F)(F)C(F)(F)F`, the compound was called inactive in assay [1], in assay [4], in assay [5], in assay [6], in [7] and in [8]. Moreover, the outcome in [9] and in assay [10] was inactive. Moreover, the concentration at half-maximal activity (AC50) in assay [2] is 19.6 µM (active) and 25.7 µM (active); in [8], 76.5 µM (active).
